# Assay results taken from PubChem BioAssay AID1851 (National Center for Advancing Translational Sciences (NCATS), 2009).
# Among all 16,000 compounds or so, about 5,700 (36%) were called active. About 24% were inconclusive and are not listed. Calls follow the shape of the dose curve; as a rule, active = well fitted curve in the direction sought with a large enough effect; inconclusive = small, poorly fitted or top-dose-only effect, or effect the other way; inactive = no such curve, though single readings can be large or run the other way. The list shows a part of the results.
# Biological target: Cytochrome P450 1A2 (Homo sapiens) (UniProt P05177)
# Experiment: Cytochrome panel assay with activity outcomes
# Settings: recombinant CYP, pro-luciferin dealkylation, luminescence, p450-cyp1a2; series mostly up to 57.1 µM; activity, negative = inhibition: at the top concentration
# % is scaled to controls: 0 for no effect and ±100 for the full control effect.
# Sequence of Cytochrome P450 1A2 (Homo sapiens) (P05177 whole entry, looked up): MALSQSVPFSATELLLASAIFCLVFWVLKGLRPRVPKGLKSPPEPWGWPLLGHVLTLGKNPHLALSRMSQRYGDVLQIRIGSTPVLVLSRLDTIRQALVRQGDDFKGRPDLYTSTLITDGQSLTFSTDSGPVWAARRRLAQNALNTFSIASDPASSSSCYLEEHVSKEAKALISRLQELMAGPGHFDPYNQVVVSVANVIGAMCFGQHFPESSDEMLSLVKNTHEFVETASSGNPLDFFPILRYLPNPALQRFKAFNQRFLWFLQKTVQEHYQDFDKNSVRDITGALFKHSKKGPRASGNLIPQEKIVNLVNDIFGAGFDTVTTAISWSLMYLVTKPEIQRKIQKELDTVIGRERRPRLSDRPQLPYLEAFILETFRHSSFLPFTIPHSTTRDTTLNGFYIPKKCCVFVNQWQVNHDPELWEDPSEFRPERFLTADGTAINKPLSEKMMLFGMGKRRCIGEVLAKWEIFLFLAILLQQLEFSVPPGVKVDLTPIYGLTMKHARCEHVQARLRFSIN
Structure (SMILES),"activity, negative = inhibition",AC50
N=C(N)n1cc(/C=N\N=C(N)N)cn1,7.8% [at 2.29 µM] (inactive),–
C[Se]C[C@@H](N)C(=O)O,0.0958% (inactive),–
O=C(C[n+]1ccc2ccccc2c1)c1ccc2ccc3ccccc3c2c1,–,2.51 µM (active)
COc1cc2c3cc1Oc1c(O)c(OC)cc4c1[C@@H](Cc1ccc(cc1)Oc1cc(ccc1O)C[C@H]3N(C)CC2)N(C)CC4,-8.21% [at 11.4 µM] (inactive),–
C[C@@H]1C(=O)O[C@@H]2C[C@]34[C@H]5C[C@@H](C(C)(C)C)[C@@]36[C@@H](OC(=O)[C@@H]6O)O[C@@]4(C(=O)O5)[C@@]12O,-6.3% [at 25.6 µM] (inactive),–
C[C@]12CC[C@H]3c4ccc(O)cc4CC[C@@H]3[C@H]1CC[C@@H]2OC(=O)CCc1ccccc1,-13.8% [at 2.29 µM] (inactive),–
O=C(O)/C=C(\CC(=O)O)C(=O)O,-6.78% [at 11.4 µM] (inactive),–
CP(=O)(O)CCCN,-5.13% (inactive),–
NC(=O)CN1CCCC1=O,–,inactive
N#Cc1ccc(CN2CCC3(CC2)CCN(C(=O)Oc2ccccc2)CC3)cc1,1.15% (inactive),–
Cc1c([C@@H](C)[C@H]2NC[C@H](C)C[C@@H]2O)ccc2c1C[C@@H]1[C@H]2CC=C2C[C@@H](O)CC[C@@]21C,1.34% [at 2.29 µM] (inactive),–
COc1cc2cc(c1Cl)N(C)C(=O)C[C@H](OC(=O)C(C)C)[C@]1(C)O[C@@H]1[C@@H](C)[C@H]1C[C@](O)(NC(=O)O1)[C@@H](OC)/C=C\C=C(\C)C2,-7.72% [at 11.4 µM] (inactive),–
CCCn1c(=O)c2[nH]c(C3CCCC3)nc2n(CCCOC(=O)c2ccc(S(=O)(=O)F)cc2)c1=O,-7.67% (inactive),–
C[N+]12CCC(CC1)[C@@H](OC(=O)C(O)(c1ccccc1)c1ccccc1)C2,1.75% [at 25.6 µM] (inactive),–
C=C(C)c1ccccc1 (tested in a mixture with another compound),-19.6% [at 2.29 µM] (inactive),–
CC(C)COc1ccc(C2(C#N)CC[N+](C)(C)CC2)cc1,17.9% (inactive),–
N#CC(=C(/N)Sc1ccccc1N)/C(C#N)=C(/N)Sc1ccccc1N,–,31.6 µM (active)
CNCCCc1ccccc1,-2.27% (inactive),–
Oc1ccc2c3c1O[C@H]1c4oc5ccccc5c4C[C@]4(O)[C@H](C2)N(CC2CC2)CC[C@@]314,-3.2% (inactive),–
NC[C@@H](CC(=O)O)c1ccc(Cl)cc1,–,inactive

Structure (SMILES),"activity, negative = inhibition",AC50
CC[C@]1(OC(=O)CN)C(=O)OCc2c1cc1n(c2=O)Cc2cc3ccccc3nc2-1,-17.6% [at 2.29 µM] (inactive),–
COc1ccc2[nH]cc(CCN(C)C)c2c1,–,15.8 µM (active)
Cc1cc(=O)n(-c2ccccc2)n1C,-12.9% [at 25.6 µM] (inactive),–
CN(C)CCCc1cccnc1,-10.2% [at 2.29 µM] (inactive),–
CCCn1c(C)c(C(=O)c2ccc3ccccc3c2)c2ccccc21,–,6.31 µM (active)
Cc1ccccc1-c1cncnc1NCCc1cnc[nH]1,–,5.01 µM (active)
C/C(=N\OC(=O)NC(C)C)c1sc(-c2ccc(Cl)cc2)nc1C,–,1.12 µM (active)
CCOC(=O)Cn1cc(C(=O)c2ccccc2F)c2ccccc21,–,3.55 µM (active)
O=P(c1ccccc1)(c1ccccc1)N1CC2(CC2)CC(O)(c2ccccc2)C1 (stereo not drawn),-19.7% (inactive),–
CCOP(=O)(CN(CC)CCNP(=O)(OCC)OCC)OCC,27.4% (inactive),–
Cc1cc(OC(=O)CCCNC(=O)OC(C)(C)C)c2c3c(c(=O)oc2c1)CCC3,–,2.24 µM (active)
C=C(C)CN1CC[C@@]23c4c5ccc(O)c4O[C@H]2c2[nH]c4ccccc4c2C[C@]3(O)[C@@H]1C5,-16.9% (inactive),–
CN1C2C=C3C(C#N)=C(N)C(C#N)(C#N)[C@H](c4c(F)cccc4F)[C@H]3C1CC2 (stereo partly drawn),-20.5% (inactive),–
CNCCc1c[nH]c2ccc(O)cc12,-22.8% (inactive),–
C[N+]1(C)[C@@H]2CC[C@H]1CC(OC(=O)c1c[nH]c3ccccc13)C2 (stereo partly drawn),-2.58% (inactive),–
O=C(Nc1ccc(Cl)cc1C(=O)c1ccccc1)c1ccco1,–,2.51 µM (active)
CCCN(CCC)C1Cc2cc(OC)c(OC)cc2C1,-8.24% (inactive),–
CNC[C@H](O)c1ccc(O)cc1,-7.35% [at 25.6 µM] (inactive),–
C=Cn1ccnc1P(=S)(c1nccn1C=C)C1CCCCC1,-21.2% (inactive),–
COC(=O)NC/C=C\c1nc(CC/C=C\C(=O)O[C@H]2C[C@H]3CC(=O)O[C@@H](/C=C\CC(C)C)C[C@@H]4CC[C@H](C)[C@H](C[C@@H](OC)C[C@H](C2)O3)O4)co1,3.2% [at 11.4 µM] (inactive),–

Structure (SMILES),"activity, negative = inhibition",AC50
CC(C)C[C@H](NP(=O)(O)O[C@@H]1O[C@@H](C)[C@@H](O)[C@@H](O)[C@H]1O)C(=O)N[C@@H](Cc1c[nH]c2ccccc12)C(=O)O,-1.79% (inactive),–
NCCc1c[nH]c2ccc(O)cc12,–,2 µM (active)
C[C@@]12CC[C@H](O)C[C@@H]1CC[C@H]1[C@H]2CC[C@@]2(C)[C@@H](C3=CC(=O)OC3)CC[C@]12O,-0.912% [at 25.6 µM] (inactive),–
CS(=O)(=O)N1CCCC(C(=O)N2CCC3(CC2)OCCO3)C1 (stereo not drawn),-9.06% (inactive),–
Cn1c(=O)c2[nH]cnc2n(C)c1=O.[CH2-][C@H](Cc1cccc2cc(C(=O)O)c(=O)oc12)OC.[Hg].[OH-],-15.3% [at 11.4 µM] (inactive),–
CC(C)CNC(=S)NC1CC2CCCC(C1)N2Cc1ccco1 (stereo not drawn),4.27% (inactive),–
CC1=NN(c2ccc(S(=O)(=O)O)cc2C)C(=[OH+])[C@H]1N=Nc1cc(S(=O)(=O)O)ccc1C(=O)O.O.[Cr],-12.7% [at 11.4 µM] (inactive),–
CC(=O)OCC1=C(C(=O)[O-])N2C(=O)[C@@H](NC(=O)CCC[C@@H](N)C(=O)[O-])[C@@H]2SC1.[Zn+2],-8.72% (inactive),–
COC1=CC(=O)O[C@@H](/C=C\c2ccccc2)C1,–,3.16 µM (active)
CC(=O)N[C@@H]1CCSC1=O,-5.47% [at 25.6 µM] (inactive),–
CNC[C@H](O)c1ccc(OC(=O)C(C)(C)C)c(OC(=O)C(C)(C)C)c1,-15% [at 25.6 µM] (inactive),–
CN(C)C(=O)Oc1cccc([N+](C)(C)C)c1,-8.66% (inactive),–
[N-]=[N+]=NCC(=O)c1c[nH]c(=O)[nH]c1=O,0.0946% [at 2.29 µM] (inactive),–
COC(=O)N1CCC2(CCN(CC(C)C)CC2)CC1,14.2% (inactive),–
C[C@@H]1O[C@H]1P(=O)(O)O,–,inactive
CS(=O)(=O)N1CCC2(CC1)CN(Cc1ccncc1)C2,-10.1% (inactive),–
C=CCN1CCc2cccc3c2[C@@H]1Cc1ccc(O)c(O)c1-3,–,3.16 µM (active)
CCn1cnc2c(Nc3cccc(Cl)c3)nc(N[C@@H]3CCCC[C@H]3N)nc21,–,15.8 µM (active)
